# According to the supplement of paper PMC8728848:
# The entries come from a sample that favours the strongest signals as a whole.
# B1: Cohesin-hDC-ASGPR (Homo sapiens) (protein)
# chain: LDDLDAVRIKVDTVNAKPGDTVRIPVRFSGIPSKGIANCDFVYSYDPNVLEIIEIEPGDIIVDPNPDKSFDTAVYPDRKIIVFLFAEDSGTGAYAITKDGVFATIVAKVKEGAPNGLSVIKFVEVGGFANNDLVEQKTQFFDGGANVGDTTEPATPTTPVTTPTTTDDLDAASQNSKFQRDLVTLRTDFSNFTSNTVAEIQALTSQGSSLEETIASLKAEVEGFKQERQAGVSELQEHTTQKAHLGHCPHCPSVCVPVHSEMLLRVQQLVQDLKKLTCQVATLNNNASTEGTCCPVNWVEHQDSCYWFSHSGMSWAEAEKYCQLKNAHLVVINSREEQNFVQKYLGSAYTWMGLSDPEGAWKWVDGTDYATGFQNWKPGQPDDWQGHGLGGGEDCAHFHPDGRWNDDVCQRPYHWVCEAGLGQTSQESHHHHHH
# How the values were obtained:
# Test in all cases: glycan array binding signal (z-score within array); higher = stronger binding
# Conditions in all cases: glycan notation: IUPAC condensed, linker removed
# [1] = biological target: Fuc(a1-2)Gal
# How it was run: (§1)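 The binding signal is a Z-score computed within each array and averaged over linkers. Arrays of the same protein sequence at different concentrations or buffers were also averaged together. Data originate from 3228 arrays in the Consortium for Functional Glycomics database, kept only where the protein sequence was available.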
# [2] = biological target: Fuc(a1-2)Gal(b1-4)GlcNAc(b1-6)GalNAc
# How it was run: as §1
# [3] = biological target: Fuc(a1-2)Gal3S(b1-4)GlcNAc
# How it was run: as §1
# [4] = biological target: Fuc(a1-2)Gal6S(b1-3)GlcNAc
# How it was run: as §1
# [5] = biological target: Fuc(a1-2)[Gal(a1-3)]Gal(b1-3)GlcNAc(b1-3)GalNAc
# How it was run: as §1
# [6] = biological target: Fuc(a1-2)[Gal(a1-3)]Gal(b1-3)GlcNAc(b1-6)GalNAc
# How it was run: as §1
# [7] = biological target: Fuc(a1-2)[Gal(a1-3)]Gal(b1-4)[Fuc(a1-3)]Glc
# How it was run: as §1
# [8] = biological target: Fuc(a1-2)[Gal(a1-4)]Gal(b1-4)GlcNAc
# How it was run: as §1
# [9] = biological target: Fuc(a1-2)[GalNAc(a1-3)]Gal(b1-3)GalNAc(a1-3)[Fuc(a1-2)]Gal(b1-4)GlcNAc
# How it was run: as §1
# [10] = biological target: Fuc(a1-2)[GalNAc(a1-3)]Gal(b1-3)GlcNAc(b1-2)Man(a1-3)[Fuc(a1-2)[GalNAc(a1-3)]Gal(b1-3)GlcNAc(b1-2)Man(a1-6)]Man(b1-4)GlcNAc(b1-4)GlcNAc
# How it was run: as §1
# [11] = biological target: Fuc(a1-2)[GalNAc(a1-3)]Gal(b1-4)GlcNAc(b1-2)Man
# How it was run: as §1
# [12] = biological target: Fuc(a1-2)[GalNAc(a1-3)]Gal(b1-4)GlcNAc(b1-3)Gal(b1-4)GlcNAc(b1-3)Gal(b1-4)GlcNAc
# How it was run: as §1
# [13] = biological target: Fuc(a1-2)[GalNAc(a1-4)]Gal(b1-4)GlcNAc
# How it was run: as §1
# [14] = biological target: Fuc(a1-3)[Gal(b1-4)]GlcNAc(b1-2)Man(a1-3)[Fuc(a1-3)[Gal(b1-4)]GlcNAc(b1-2)Man(a1-6)]Man(b1-4)GlcNAc(b1-4)[Fuc(a1-6)]GlcNAc
# How it was run: as §1
# [15] = biological target: Fuc(a1-3)[Gal(b1-4)]GlcNAc(b1-3)GalNAc
# How it was run: as §1
# [16] = biological target: Gal(a1-3)Gal(b1-3)GlcNAc(b1-6)GalNAc
# How it was run: as §1
# [17] = biological target: Gal(a1-3)Gal(b1-3)[Fuc(a1-4)]GlcNAc(b1-2)Man(a1-3)[Gal(a1-3)Gal(b1-3)[Fuc(a1-4)]GlcNAc(b1-2)Man(a1-6)]Man(b1-4)GlcNAc(b1-4)GlcNAc
# How it was run: as §1
# [18] = biological target: Gal(a1-3)Gal(b1-4)Glc
# How it was run: as §1
# [19] = biological target: Gal(a1-3)Gal(b1-4)GlcNAc(b1-3)GalNAc
# How it was run: as §1
# [20] = biological target: Gal(b1-3)GlcNAc(b1-3)Gal(b1-4)GlcNAc(b1-2)[Gal(b1-3)GlcNAc(b1-3)Gal(b1-4)GlcNAc(b1-6)]Man(a1-6)[Gal(b1-3)GlcNAc(b1-3)Gal(b1-4)GlcNAc(b1-2)Man(a1-3)]Man(b1-4)GlcNAc(b1-4)[Fuc(a1-6)]GlcNAc
# How it was run: as §1
# [21] = biological target: Gal(b1-4)GlcNAc(b1-2)Man(a1-3)[Gal(b1-4)GlcNAc(b1-2)Man(a1-6)]Man(b1-4)GlcNAc(b1-4)GlcNAc
# How it was run: as §1
# [22] = biological target: Gal(b1-4)GlcNAc(b1-2)[Gal(b1-4)GlcNAc(b1-4)]Man(a1-3)[Gal(b1-4)GlcNAc(b1-2)[Gal(b1-4)GlcNAc(b1-6)]Man(a1-6)]Man(b1-4)GlcNAc(b1-4)GlcNAc
# How it was run: as §1
# [23] = biological target: Gal(b1-4)GlcNAc(b1-2)[Gal(b1-4)GlcNAc(b1-6)]Man(a1-6)[Gal(b1-4)GlcNAc(b1-2)Man(a1-3)]Man(b1-4)GlcNAc(b1-4)[Fuc(a1-6)]GlcNAc
# How it was run: as §1
# [24] = biological target: Gal(b1-4)GlcNAc(b1-3)Gal(b1-4)GlcNAc(b1-2)[Gal(b1-4)GlcNAc(b1-3)Gal(b1-4)GlcNAc(b1-6)]Man(a1-6)[Gal(b1-4)GlcNAc(b1-3)Gal(b1-4)GlcNAc(b1-2)Man(a1-3)]Man(b1-4)GlcNAc(b1-4)GlcNAc
# How it was run: as §1
# [25] = biological target: Gal3S(b1-3)[Fuc(a1-4)]GlcNAc
# How it was run: as §1
# [26] = biological target: GalNAc(a1-3)GalNAc
# How it was run: as §1
# [27] = biological target: GalNAc(a1-3)GalNAc(b1-3)Gal(a1-4)Gal(b1-4)GlcNAc
# How it was run: as §1
# [28] = biological target: GalNAc(b1-3)Gal(a1-6)Gal(b1-4)Glc
# How it was run: as §1
# [29] = biological target: GalNAc(b1-4)GlcNAc(b1-2)Man
# How it was run: as §1
# [30] = biological target: GalNAc3S(b1-4)[Fuc(a1-3)]GlcNAc
# How it was run: as §1
# [31] = biological target: GalNAc4S6S(b1-4)GlcNAc
# How it was run: as §1
# [32] = biological target: GlcNAc(a1-4)Gal(b1-4)GlcNAc(b1-3)Gal(b1-4)Glc
# How it was run: as §1
# [33] = biological target: GlcNAc(a1-4)Gal(b1-4)GlcNAc(b1-3)Gal(b1-4)[Fuc(a1-3)]GlcNAc(b1-3)Gal(b1-4)[Fuc(a1-3)]GlcNAc
# How it was run: as §1
# [34] = biological target: GlcNAc(a1-6)Gal(b1-4)GlcNAc
# How it was run: as §1
# [35] = biological target: GlcNAc(b1-3)Fuc
# How it was run: as §1
# [36] = biological target: Kdn(a2-3)Gal(b1-4)[Fuc(a1-3)]GlcNAc
# How it was run: as §1
# [37] = biological target: Man(a1-2)Man(a1-6)[Man(a1-3)]Man(a1-6)[Man(a1-2)Man(a1-2)Man(a1-3)]Man
# How it was run: as §1
# [38] = biological target: Neu5Ac(a2-3)Gal
# How it was run: as §1
# [39] = biological target: Neu5Ac(a2-3)Gal(b1-4)GlcNAc
# How it was run: as §1
# [40] = biological target: Neu5Ac(a2-3)Gal(b1-4)GlcNAc(b1-3)Gal(b1-4)GlcNAc(b1-3)[Neu5Ac(a2-3)Gal(b1-4)GlcNAc(b1-3)Gal(b1-4)GlcNAc(b1-6)]GalNAc
# How it was run: as §1
# [41] = biological target: Neu5Ac(a2-3)Gal(b1-4)GlcNAc(b1-3)[Neu5Ac(a2-3)Gal(b1-4)GlcNAc(b1-6)]GalNAc
# How it was run: as §1
# [42] = biological target: Neu5Ac(a2-3)Gal(b1-4)GlcNAc6S
# How it was run: as §1
# [43] = biological target: Neu5Ac(a2-3)Gal6S(b1-4)GlcNAc
# How it was run: as §1
# [44] = biological target: Neu5Ac(a2-3)[GalNAc(b1-4)]Gal(b1-4)Glc
# How it was run: as §1
# [45] = biological target: Neu5Ac(a2-3)[GalNAc(b1-4)]Gal(b1-4)GlcNAc(b1-3)GalNAc
# How it was run: as §1
# [46] = biological target: Neu5Ac(a2-6)Gal(b1-4)GlcNAc(b1-2)Man(a1-3)[Neu5Ac(a2-3)Gal(b1-4)GlcNAc(b1-2)Man(a1-6)]Man(b1-4)GlcNAc(b1-4)GlcNAc
# How it was run: as §1
# [47] = biological target: Neu5Ac(a2-6)Gal(b1-4)GlcNAc(b1-2)Man(a1-6)[GlcNAc(b1-2)Man(a1-3)]Man(b1-4)GlcNAc(b1-4)GlcNAc
# How it was run: as §1
# [48] = biological target: Neu5Ac(a2-8)Neu5Ac(a2-3)[Gal(b1-3)GalNAc(b1-4)]Gal(b1-4)Glc
# How it was run: as §1
# [49] = biological target: Neu5Ac(a2-8)Neu5Ac(a2-8)Neu5Ac(a2-8)Neu5Ac(a2-3)[GalNAc(b1-4)]Gal(b1-4)Glc
# How it was run: as §1
# [50] = biological target: Neu5Gc(a2-6)Gal(b1-4)GlcNAc
# How it was run: as §1
# [51] = biological target: Neu5Gc(a2-6)GalNAc
# How it was run: as §1
binder,measurement,setting,value
B1,glycan array binding signal (z-score),[1],-0.306
same,glycan array binding signal (z-score),[2],2.81
same,glycan array binding signal (z-score),[3],-0.377
same,glycan array binding signal (z-score),[4],-0.246
same,glycan array binding signal (z-score),[5],-0.407
same,glycan array binding signal (z-score),[6],2.85
same,glycan array binding signal (z-score),[7],-0.481
same,glycan array binding signal (z-score),[8],-0.495
same,glycan array binding signal (z-score),[9],3.55
same,glycan array binding signal (z-score),[10],2.83
same,glycan array binding signal (z-score),[11],2.03
same,glycan array binding signal (z-score),[12],1.93
same,glycan array binding signal (z-score),[13],3.15
same,glycan array binding signal (z-score),[14],-0.501
same,glycan array binding signal (z-score),[15],-0.391
same,glycan array binding signal (z-score),[16],2.9
same,glycan array binding signal (z-score),[17],-0.322
same,glycan array binding signal (z-score),[18],-0.483
same,glycan array binding signal (z-score),[19],-0.475
same,glycan array binding signal (z-score),[20],0.077
same,glycan array binding signal (z-score),[21],-0.447
same,glycan array binding signal (z-score),[22],-0.517
same,glycan array binding signal (z-score),[23],-0.504
same,glycan array binding signal (z-score),[24],1.87
same,glycan array binding signal (z-score),[25],-0.306
same,glycan array binding signal (z-score),[26],2.37
same,glycan array binding signal (z-score),[27],1.97
same,glycan array binding signal (z-score),[28],2.84
same,glycan array binding signal (z-score),[29],2.86
same,glycan array binding signal (z-score),[30],-0.502
same,glycan array binding signal (z-score),[31],-0.516
same,glycan array binding signal (z-score),[32],-0.508
same,glycan array binding signal (z-score),[33],-0.444
same,glycan array binding signal (z-score),[34],-0.439
same,glycan array binding signal (z-score),[35],-0.443
same,glycan array binding signal (z-score),[36],-0.485
same,glycan array binding signal (z-score),[37],-0.48
same,glycan array binding signal (z-score),[38],-0.335
same,glycan array binding signal (z-score),[39],-0.453
same,glycan array binding signal (z-score),[40],-0.339
same,glycan array binding signal (z-score),[41],-0.495
same,glycan array binding signal (z-score),[42],-0.518
same,glycan array binding signal (z-score),[43],-0.517
same,glycan array binding signal (z-score),[44],2.91
same,glycan array binding signal (z-score),[45],1.83
same,glycan array binding signal (z-score),[46],-0.471
same,glycan array binding signal (z-score),[47],-0.387
same,glycan array binding signal (z-score),[48],3.87
same,glycan array binding signal (z-score),[49],2.95
same,glycan array binding signal (z-score),[50],-0.392
same,glycan array binding signal (z-score),[51],2.81
